About 83,000 compounds went through this panel and 20% of them were active in at least one assay; those are over-represented in the sample as a whole.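 Percent growth is the endpoint: 0 to 100 indicates growth inhibition (40 means 60% inhibition), 0 means no net growth, and negative values indicate cell death.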 Unmarked numbers belong to inactive results. Activity calls are given as the source filed them. Rule for the calls: active = growth percent below 10; inactive = the rest.
Each compound was assayed on OVCAR-5 ovarian (assay: NCI-60 one-dose screen, 48 h (100 = growth as untreated, 0 = no growth, -100 = all killed)). Details: 10 µM unless noted.

Row | SMILES | growth
1 | CC(C)(C)c1cc(C=O)cc(C(C)(C)C)c1O | 108%
2 | COc1ccc(OC)c(CCn2cncc2-c2c[nH]c3ccccc23)c1 | 94.4%
3 | COCCCN1CC(O)=C(c2nc(-c3ccc(C)cc3)cs2)C1=N | 97.6%
4 | O=C(CCN1CCCC1)Nc1ccc2c(Nc3ccc(Br)cc3)c3ccccc3nc2c1 | 41.9%
5 | O=C(Cn1c[n+](CC(=O)c2ccc(-c3ccccc3)cc2)c2ccccc21)Nc1cccc2cccnc12 | 62.8%
6 | CCN1Cc2nc3sc(C)c(C)c3c(=O)n2C=C1C | 85.9%
7 | Cc1ccc(-n2c3c(c(-c4ccccc4)c2-c2ccccc2)C2=NCCN2C=N3)cc1 | 103%
8 | CCCCC[n+]1ccc(SCC(=O)N(C)c2ccc(Oc3ccccc3)cc2)c2ccccc21 | 105%
9 | COc1cc(OC)cc(C(=O)C[n+]2cccc3cc[nH]c32)c1 | 98.9%
10 | CCOC(=O)[C@@H]1CCCN(S(=O)(=O)c2ccc(S(=O)(=O)N(CC)CC)c(F)c2)C1 | 95.5%
11 | Cn1ccc2c1CC1CN(Cc3ccco3)C(=O)C1C2C(=O)O (centres undefined) | 95%
12 | O=C(NO)c1ccc(-n2nc(-c3ccccc3)c3ccccc32)cc1 | 63.8%
13 | COc1ccc(CC(C)=C(c2ccc(OCCN3CCCCCC3)cc2)c2ccc(OCCN3CCCCCC3)cc2)cc1 | -95.9% (active)
14 | Nc1n[nH]c2cccc(C#Cc3cccc(C(=O)Nc4cccc(C(F)(F)F)c4)c3)c12 | 57.6%
15 | Cc1ccc(C(=O)/C(=C/c2ccc([N+](=O)[O-])cc2)SCc2ccc(Cl)cc2)cc1 | 85.1%
16 | O=C(O)c1ccc2c(c1)C(=O)N(Cc1ccccc1)C2=O | 105%
17 | O=C1Nc2cc(-c3cccc(O)c3)ccc2/C1=C/c1ccc[nH]1 | 19.4%
18 | O=Cc1ccc(-c2cn3ccnc3c(-c3ccc4ncn(Cc5ccccc5)c4c3)n2)cc1 | 102%
19 | CCc1ccc(CNc2ccc(N3CCOCC3)c(C(=O)O)c2)cc1 | 99.9%

Row | SMILES | growth
20 | O=C(CCN1CCCC1)c1ccc([N+](=O)[O-])cc1 | 102%
21 | CNCCOc1nc2c3cnccc3cc(-c3cc(OC)c(OC)c(OC)c3)c2c2ccncc12 | -9.07% (active)
22 | Nc1c(S(=O)(=O)O)cc2c3c(cccc13)C(=O)OC2=O | 118%
23 | Oc1ccc(C(c2ccc(O)cc2)c2ccc(Br)cn2)cc1 | 78.4%
24 | CCCCOc1ccc(/C=N/Nc2cc(C)nc3ccc(Br)cc23)cc1 | 100%
25 | CC1(C)NCCC[C@]2(C)[C@H]3CC(=O)[C@H]4[C@@H]5C[C@](C)(CO)CC[C@]5(C)CC[C@@]4(C)[C@]3(C)CC[C@@H]12 | 98.3%
26 | N#Cc1cc(-c2nc3ccccc3s2)c(=O)n(NS(=O)(=O)c2ccccc2)c1N | 102%
27 | O=S(=O)(NCCNc1nccc(-c2c(-c3cccc(O)c3)nc3occn23)n1)c1cccc(F)c1 | 128%
28 | c1ccc2c(-c3c[nH]c4ccccc34)c3c(cc2c1)[nH]c1ccccc13 | 96%
29 | O=C(/C=C(/C=C/c1csc2ccccc12)OB(F)F)/C=C/c1csc2ccccc12 | 60.6%
30 | Cc1ccc(-c2csc(NC(=O)CSc3nc(-c4ccccc4)cc(=O)[nH]3)n2)cc1 | 95.8%
31 | CCCC/C=N/NC(=S)NCc1ccccc1 | 92.7%
32 | COc1ccc2nc(-c3ccc(-c4noc(-c5cc(OC)c(OC)c(OC)c5)n4)cc3)[nH]c2c1 | 113%
33 | Fc1ccc(-c2cn3c(nc4ccccc43)c(-c3ccccc3)n2)cc1 | 111%
34 | CCNC(=O)Oc1ccc(/C(=C(\C)c2ccccc2)c2ccc(OCCN3CCCCC3)cc2)cc1 | 84.8%
35 | CCCCOc1ccc(/C(C)=N/Nc2cc(C)nc3ccc(Br)cc23)cc1 | 113%
36 | N#Cc1cccc(-c2ccc3c(c2)NC(=O)/C3=C\c2ccc[nH]2)c1 | 38.5%
37 | O=C(NNc1nc2c(F)cccc2n2cccc12)c1cnccn1 | 39%
38 | CN(C)CCC(=O)c1ccc([N+](=O)[O-])cc1 | 102%

The compounds below were run on OVCAR-4 ovarian in the same assay as above. Details: 10 µM unless noted.

Row | SMILES | growth
39 | COc1ccc(OC)c(CCn2cncc2-c2c[nH]c3ccccc23)c1 | 44.6%
40 | COCCCN1CC(O)=C(c2nc(-c3ccc(C)cc3)cs2)C1=N | 150%
41 | O=C(CCN1CCCC1)Nc1ccc2c(Nc3ccc(Br)cc3)c3ccccc3nc2c1 | -20.2% (active)
42 | O=C(Cn1c[n+](CC(=O)c2ccc(-c3ccccc3)cc2)c2ccccc21)Nc1cccc2cccnc12 | 10.3%
43 | CCN1Cc2nc3sc(C)c(C)c3c(=O)n2C=C1C | 42.3%
44 | Cc1ccc(-n2c3c(c(-c4ccccc4)c2-c2ccccc2)C2=NCCN2C=N3)cc1 | 78.5%
45 | COc1cc(OC)cc(C(=O)C[n+]2cccc3cc[nH]c32)c1 | 99.3%
46 | CCOC(=O)[C@@H]1CCCN(S(=O)(=O)c2ccc(S(=O)(=O)N(CC)CC)c(F)c2)C1 | 75.5%
47 | Cn1ccc2c1CC1CN(Cc3ccco3)C(=O)C1C2C(=O)O (centres undefined) | 99.5%
48 | O=C(NO)c1ccc(-n2nc(-c3ccccc3)c3ccccc32)cc1 | 19.2%
49 | COc1ccc(CC(C)=C(c2ccc(OCCN3CCCCCC3)cc2)c2ccc(OCCN3CCCCCC3)cc2)cc1 | -83.9% (active)
50 | Nc1n[nH]c2cccc(C#Cc3cccc(C(=O)Nc4cccc(C(F)(F)F)c4)c3)c12 | 66.2%
51 | O=C(O)c1ccc2c(c1)C(=O)N(Cc1ccccc1)C2=O | 114%
52 | O=C1Nc2cc(-c3cccc(O)c3)ccc2/C1=C/c1ccc[nH]1 | 25.4%
53 | O=Cc1ccc(-c2cn3ccnc3c(-c3ccc4ncn(Cc5ccccc5)c4c3)n2)cc1 | 83.1%
54 | CCc1ccc(CNc2ccc(N3CCOCC3)c(C(=O)O)c2)cc1 | 110%

Row | SMILES | growth
55 | O=C(CCN1CCCC1)c1ccc([N+](=O)[O-])cc1 | 102%
56 | CNCCOc1nc2c3cnccc3cc(-c3cc(OC)c(OC)c(OC)c3)c2c2ccncc12 | -2.03% (active)
57 | Nc1c(S(=O)(=O)O)cc2c3c(cccc13)C(=O)OC2=O | 94%
58 | Oc1ccc(C(c2ccc(O)cc2)c2ccc(Br)cn2)cc1 | -38.1% (active)
59 | CCCCOc1ccc(/C=N/Nc2cc(C)nc3ccc(Br)cc23)cc1 | 44%
60 | N#Cc1cc(-c2nc3ccccc3s2)c(=O)n(NS(=O)(=O)c2ccccc2)c1N | 107%
61 | c1ccc2c(-c3c[nH]c4ccccc34)c3c(cc2c1)[nH]c1ccccc13 | 57.8%
62 | O=C(/C=C(/C=C/c1csc2ccccc12)OB(F)F)/C=C/c1csc2ccccc12 | -0.888% (active)
63 | Cc1ccc(-c2csc(NC(=O)CSc3nc(-c4ccccc4)cc(=O)[nH]3)n2)cc1 | 105%
64 | COc1ccc2nc(-c3ccc(-c4noc(-c5cc(OC)c(OC)c(OC)c5)n4)cc3)[nH]c2c1 | -53.4% (active)
65 | Fc1ccc(-c2cn3c(nc4ccccc43)c(-c3ccccc3)n2)cc1 | 67.1%
66 | CCNC(=O)Oc1ccc(/C(=C(\C)c2ccccc2)c2ccc(OCCN3CCCCC3)cc2)cc1 | 65.5%
67 | N#Cc1cccc(-c2ccc3c(c2)NC(=O)/C3=C\c2ccc[nH]2)c1 | 30.9%
68 | O=C(NNc1nc2c(F)cccc2n2cccc12)c1cnccn1 | 28.1%
69 | CN(C)CCC(=O)c1ccc([N+](=O)[O-])cc1 | 100%

Source: PubChem BioAssay (NCI)
